T1: USP38, Q8NB14
T1 chain: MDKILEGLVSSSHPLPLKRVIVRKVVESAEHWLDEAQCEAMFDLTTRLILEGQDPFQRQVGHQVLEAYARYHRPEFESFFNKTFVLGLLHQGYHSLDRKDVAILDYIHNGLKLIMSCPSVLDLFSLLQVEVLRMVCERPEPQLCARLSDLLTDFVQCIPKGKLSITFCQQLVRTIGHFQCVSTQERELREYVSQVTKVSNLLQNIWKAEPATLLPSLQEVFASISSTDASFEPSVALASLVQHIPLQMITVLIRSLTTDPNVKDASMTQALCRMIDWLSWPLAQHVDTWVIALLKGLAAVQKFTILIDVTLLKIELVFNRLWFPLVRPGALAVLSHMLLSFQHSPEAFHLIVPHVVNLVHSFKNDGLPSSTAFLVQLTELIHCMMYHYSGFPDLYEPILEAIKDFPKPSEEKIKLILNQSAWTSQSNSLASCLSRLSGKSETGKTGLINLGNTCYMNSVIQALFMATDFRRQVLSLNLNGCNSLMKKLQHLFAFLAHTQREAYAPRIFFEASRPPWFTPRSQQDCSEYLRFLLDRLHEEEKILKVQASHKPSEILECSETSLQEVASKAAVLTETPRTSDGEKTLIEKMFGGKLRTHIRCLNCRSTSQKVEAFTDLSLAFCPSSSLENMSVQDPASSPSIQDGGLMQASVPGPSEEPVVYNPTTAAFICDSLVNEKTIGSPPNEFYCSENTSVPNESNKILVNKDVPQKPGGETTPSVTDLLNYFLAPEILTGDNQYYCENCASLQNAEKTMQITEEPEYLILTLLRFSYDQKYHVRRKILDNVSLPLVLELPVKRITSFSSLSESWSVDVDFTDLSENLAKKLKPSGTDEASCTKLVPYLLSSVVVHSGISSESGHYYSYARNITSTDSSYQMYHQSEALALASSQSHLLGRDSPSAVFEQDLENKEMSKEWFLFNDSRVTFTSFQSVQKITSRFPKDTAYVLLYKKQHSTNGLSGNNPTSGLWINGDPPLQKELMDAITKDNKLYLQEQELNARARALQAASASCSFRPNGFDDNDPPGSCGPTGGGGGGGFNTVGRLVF

B1: usp_38_diff_out_15_91_162 (protein)
chain: LESKLQAARGTADYAREMQERAEELGLEEEAALLQKVRDAAEELAKLYEELIALQKAGADQAEIDKVRKEAKKLLEELNKLISEAVPAAARILLKEQERE
B2: usp_38_diff_out_15_91_160 (protein)
chain: LESKLQAAKGTADWAKEMREEAEELGLEEEAALLEEVRKLAEELAKLLEELIKLEKEGAPQEEIDKLRKEAKEKEKELNEAISKAVPAAARILLARQEKE
B3: usp_38_diff_out_15_91_161 (protein)
chain: LESKLQAAEGTADYAKEMKAEAEKLGLEEQAKKLQEVADAAKKLAELYKKLIKLEKEGAPKEEIEKVRKEAKKLEEELNKLISEAVPYMAEILLKKQEKE
B4: usp_38_diff_out_15_85_155 (protein)
chain: EAEELKREIEREIEEARRLLEEARALLADPAAPLAAIREVLDRAAEALGRAEALARELRRRFPEYREFVKKALEELDRLTDELERLAREAFEREADALAA
B5: usp_38_diff_out_15_85_156 (protein)
chain: EAEKLKEEIERKIKEAEKLLKEAKKLLADPKAPLEEIRKVLDKAAEALGEAEKLARELRRKFPEEREYVKEVLKRLDKLVDELEKLAREAFEREADALLA
B6: usp_38_diff_out_15_91_163 (protein)
chain: MSSRTIATEGTLKRLKEDAELARELGLEETAKKAEEAAKLAEELLKLLKEREKAIKAGAPKEEIEKLRKEAKKKEKELNEKLSELVPDWAELELKRIEKE
B7: usp_38_diff_out_15_91_164 (protein)
chain: MSSKTIATKGTRDYLKDAAAEAKELGLEETAKALEEAAALADQLLDLLEQLEKAEKEGADQAEIDKLRKEAKELDAKLNEKISELVPGLAELEQKRIERE
B8: usp_38_diff_out_15_85_157 (protein)
chain: AAEALKAEIQAKIAEAKALLAEAKALLADPAAPLAEIEAVLDAAARALGQAQALARQLRREFPEQAAFVKAANAELDALTDELTALARAAFERRAEADLA
B9: usp_38_diff_out_16_109_169 (protein)
chain: SADEEADRLLAEAAIANFRALAEEARARLARLKARGASPAVLAAHQALADTAEAAAAEIEAALAAGENLRETTDRQWDAVGAAAAAASAALRAEARARSA
B10: usp_38_diff_out_16_109_167 (protein)
chain: SADEEAAKLLAEATIKELKALAKEAEERLKKLKAKGASEEVLAAEKKLADTAKKAAEEIEKALKKGENILETTNKKWDEVGAAAAEAAELRRAEARARSA
B11: usp_38_diff_out_16_109_165 (protein)
chain: SQDEEADRLLAEAAIANLKALAKEAKEELKKLKARGASPEVLAAYQKLADTAEAAAKAIEAALKAGKNLRETTDKQLDAVGAAAAAASALRRAEARERSA
B12: usp_38_diff_out_16_109_166 (protein)
chain: SADEEADRLLAEAAIENFEKLAEEAKEELKKLKAKGASEEVLKAYEDLAKTAREAAEKIREALERGENLRETTREQWDKVGAKAAEASELRRAEARERSA
B13: usp_38_diff_out_16_109_168 (protein)
chain: SADEEADRLLAEAAIANFRALAADAEAELKRLEARGASPAVLKAYADLAAKAKEAAATIEAALAKGENLRETTDAQWDAVGAAAARASELRRAEARERSA
B14: usp_38_diff_out_16_109_170 (protein)
chain: SQDEEADRLLAEATIENLKALAEEAKERLKKLEAKGASAEVLKAYKDLAETAKKAAEEIKEALKKGENIRETTDKKWDEVGKAAAAASEARRAEARARSA
B15: usp_38_diff_out_15_85_154 (protein)
chain: EAEELKREIEEEIRRAEELLAEAEALLADPAAPLEEIEAVLDEAARALGRAEALARELRRRFPEYREYVKEVLERLDELTDRLLALETEAFERRAEEDLA
B16: usp_38_diff_out_15_91_159 (protein)
chain: LESKLEAARGVAAWAEEMAARARELGLEEEAALFEEVAAAARELAELLEKIIKLKKEGADPKEIEAARKEAKAAEARLNELLSRAVPAAARVLLAEQERE

Molecular target: T1, USP38, Q8NB14
Test: median log2 fold change of GCK-ALFA target abundance (FLAG IP / Myc IP barcode read proportion) (log2 ratio); each designed protein is fused to an ALFA-tag nanobody in HEK293 cells to bring the named protein to FLAG-tagged glucokinase (GCK); Myc marks an untargeted standard; higher = target protein stabilised (more abundant)
Settings: target protein: 3xFLAG-MCP-GCK-ALFA reporter; HEK293 landing pad (RPLP)
How it was run: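 Sequencing of reverse-transcribed, amplified circular RNA barcodes from anti-FLAG and anti-Myc immunoprecipitates provided the readout for an ALFA-nanobody-fused binder library recombined into HEK293 landing-pad cells. Those cells were induced with 2 μg mL^−1 doxycycline, transfected with a plasmid expressing a FLAG-tagged target and a Myc-tagged standard, and lysed after 48 h. Target abundance is the per-binder median log2 ratio of FLAG to Myc barcode read proportions. Only barcodes at a proportion of ≥10^−7 in both replicates and binders with ≥3 barcodes per replicate were kept, with a 10^−6 pseudocount added before the two replicates were pooled.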

Binder | median log2 fold change
B1 | -0.243
B2 | 0.0652
B3 | -0.0204
B4 | 0.127
B5 | -0.0522
B6 | 0.082
B7 | 0.19
B8 | 0.104
B9 | -0.16
B10 | 0.102
B11 | 0.0224
B12 | 0.186
B13 | 0.16
B14 | 0.177
B15 | -0.0616
B16 | -0.149

— the supplement of paper PMC12632987
